# Sampled rows, rich in hits. Any-hit rate of the full collection: about 10%.
# FLuc inh-1 – inhibitors of firefly (Photinus pyralis) luciferase | 2.5% of 76,000 active | Potency, µM (doses to about 115 µM), hits mostly inhibitors | purified P. pyralis luciferase, luminescence, biochemical | AID 1347043; also: nearly all actives have a fitted effect of over 65% in size
#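 Biochemical qHTS: compound (6-point titration) added to 10uM D-luciferin plus 10uM ATP in Tris acetate pH 7.5 buffer with Mg, Tween-20 and BSA, then purified enzyme at 10nM; light output imaged.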
# GPT2 inh – blocks human glutamate pyruvate transaminase 2; Q8TD30; Recombinant GPT2, coupled pyruvate oxidase/HRP Amplex Red fluorescence; Potency, µM (highest dose often 57.7 µM), actives largely listed as inhibitors; 0.25% of 100,000 active; also: nearly all actives have a fitted effect of over 60% in size
# Target sequence (Q8TD30 whole entry, looked up): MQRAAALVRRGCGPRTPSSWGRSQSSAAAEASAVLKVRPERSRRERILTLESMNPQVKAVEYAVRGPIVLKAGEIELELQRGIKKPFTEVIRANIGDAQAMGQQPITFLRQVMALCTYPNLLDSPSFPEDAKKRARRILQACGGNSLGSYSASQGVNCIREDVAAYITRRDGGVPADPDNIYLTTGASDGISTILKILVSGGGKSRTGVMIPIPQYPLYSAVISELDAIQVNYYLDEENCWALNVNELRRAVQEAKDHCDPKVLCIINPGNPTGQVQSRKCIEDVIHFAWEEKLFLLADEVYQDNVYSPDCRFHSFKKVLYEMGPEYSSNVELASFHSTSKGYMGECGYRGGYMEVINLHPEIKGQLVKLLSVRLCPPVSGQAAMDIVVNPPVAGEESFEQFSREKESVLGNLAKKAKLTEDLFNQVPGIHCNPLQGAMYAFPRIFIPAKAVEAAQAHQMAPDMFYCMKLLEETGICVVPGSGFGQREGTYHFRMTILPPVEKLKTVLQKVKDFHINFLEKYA
#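 Inhibition is scored from Amplex Red fluorescence generated when pyruvate oxidase and HRP act on pyruvate released by GPT2. Reactions contain 10ng/uL enzyme, 250uM a-KG and 2mM L-alanine and run 30 min at room temperature.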
# HEK293 tox – kills HEK 293 cells | HEK 293 viability, ATP luminescence (CellTiter-Glo), 48-72 h | Potency, µM (doses to about 115 µM), actives largely listed as inhibitors | 6.6% of 94,000 active | AID 1345083; also: nearly all actives have a fitted effect of over 60% in size
#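 CellTiter-Glo luminescence (cellular ATP) was read after 48 or 72 hr of compound exposure at 37 degree Celsius. Cells were HEK 293 plated at 250 cells/well.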
# 3T3 cytotox – NIH 3T3 cell cytotoxicity. 4.3% of 94,000 active. Potency, µM (titrated, usually from 96.7 µM), hits mostly inhibitors. AID 1345082. NIH 3T3 viability, CellTiter-Glo ATP luminescence, 48-72 h; also: nearly all actives have a fitted effect of over 55% in size
#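 Cells were seeded at 400 per well, treated with pin-transferred compound, and kept 48 or 72 hr at 37 °C before CellTiter-Glo addition and luminescence imaging of cellular ATP.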
# hNpr1 antagonist – human Npr1 receptor antagonism | HEK293 hNpr1 GloSensor cGMP, ANP-stimulated luminescence | 1.6% of 76,000 active | Potency, µM (titrated, usually from 46.3 µM), actives largely listed as inhibitors | P16066 | AID 1347048; calls by dose curve; also: nearly all actives have a fitted effect of over 60% in size
#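 Compound pre-incubated 30 min at room temperature on GloSensor-loaded HEK293 cells stably carrying hNpr1 and the pGS-40F cGMP biosensor. Stimulation uses hNppA at 0.1 nM final; luminescence is taken at baseline and 20 min post-agonist.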
# FLuc SDR -ATP – stabilizes firefly luciferase without ATP | shares compounds with FLuc inh-1 | Purified FLuc-C-HiBiT, Nano-Glo HiBiT luminescence, no ATP | Potency, µM (series often up to 32.7 µM), hits mostly activators | 7.8% of 1,300 active; also: nearly all actives have a fitted effect of over 55% in size
# FLuc SDR ATP – stabilizes firefly luciferase with ATP present; purified FLuc-C-HiBiT + ATP, HiBiT complementation luminescence; Potency, µM (series often up to 32.7 µM), usual class: activators; 8.7% of 1,300 active; shares compounds with FLuc inh-1; AID 1963319;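 also: signal reports ligand binding via conformational change of the enzyme rather than luciferase catalysis; nearly all actives have a fitted effect of over 55% in size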
# FLuc inh-2 – firefly luciferase enzyme inhibition; shares compounds with FLuc inh-1; purified FLuc-C-HiBiT enzyme, luciferin luminescence; Potency, µM (highest dose often 32.7 µM), hits mostly inhibitors; 42% of 1,300 active; AID 1963320; also: nearly all actives have a fitted effect of over 70% in size
# Npr1 antag conf – confirmation of human Npr1 natriuretic peptide receptor antagonists; HEK293 hNpr1 cGMP GloSensor luminescence, ANP-stimulated; AID 1347044; shares compounds with hNpr1 antagonist; Potency, µM (highest dose often 57.6 µM), actives largely listed as inhibitors; 76% of 1,400 active; calls by dose curve; also: nearly all actives have a fitted effect of over 70% in size
# NPR2 antag – antagonizes human Npr2, subtype selectivity check. shares compounds with hNpr1 antagonist. HEK293 hNpr2 GloSensor cGMP luminescence, CNP-stimulated. Potency, µM (top dose mostly 57.6 µM), actives largely listed as inhibitors. 67% of 1,400 active. AID 1347046; calls by dose curve; also: nearly all actives have a fitted effect of over 70% in size
# FLuc inh counter – counter-screen for Npr1 antagonists: firefly luciferase inhibitors. shares compounds with hNpr1 antagonist. purified FLuc enzyme, luminescence, Km substrate. Potency, µM (doses to about 57.6 µM), hits mostly inhibitors. 0.7% of 1,400 active
# GloSensor ctrl – control cell line activity, Npr1 antagonist counter-screen | shares compounds with hNpr1 antagonist | HEK293 GloSensor cGMP, SNP-stimulated, luminescence | Potency, µM (highest dose often 57.6 µM), most hits filed as inhibitors | 69% of 1,400 active; calls by dose curve; also: nearly all actives have a fitted effect of over 70% in size
# Numbers stand for hits; . = inactive; ? = inconclusive; / = not tested or not shown; [ ] = another dose, or the depositor's remark. Unless noted, calls follow the shape of the dose curve; as a rule, active = well fitted curve in the direction sought with a large enough effect; inconclusive = small, poorly fitted or top-dose-only effect, or another doubt; inactive = no such curve, though single readings can be large; an effect the other way counts as inactive or inconclusive.
SMILES,FLuc inh-1,GPT2 inh,HEK293 tox,3T3 cytotox,hNpr1 antagonist,FLuc SDR -ATP,FLuc SDR ATP,FLuc inh-2,others
CCc1cc(=O)n(CC(=O)Nc2cccc(C(C)C)c2)c(N2CCOCC2)n1,.,.,?,?,?,/,/,/,
O=C(NC1CCCCC1)N1Cc2[nH]cnc2C[C@H]1c1nc(-c2ccncc2)no1,.,.,.,.,.,/,/,/,
COCC1CN(C2CCC2)CC12CCN(C(=O)NCCc1ccccc1)CC2 (stereo unspecified),.,.,?,?,.,/,/,/,Npr1 antag conf=.;NPR2 antag=.;FLuc inh counter=.;GloSensor ctrl=.
Cc1ccc([S+](=O)([O-])N2CCC[C@@H]2C(=O)N2CCC(N3CCOC3=O)CC2)cc1,/,?,.,.,/,/,/,/,
CCC(C(=O)NCCn1ccn2nc(-c3ccc(OC)cc3)cc2c1=O)c1ccccc1 (stereo unspecified),8.9µM,.,?,?,.,.,.,?,
O=C(NCc1cccc(C(F)(F)F)c1)[C@H]1CN(Cc2ccccc2)C[C@H]1C(=O)O,.,.,?,?,.,/,/,/,
CCCCOc1ccc(C(=O)N2CCC[C@H]2c2nc(-c3ccc(OC)c(OC)c3)no2)cc1,.,.,?,?,.,/,/,/,
Fc1ccc(CCNc2nccc(-c3cccnc3)n2)cc1,?,.[11.5 µM],?,?,.,/,/,/,
O=C1CC2(CCN(CC3CC3)CC2)Oc2cc(Cl)ccc21,3.16µM,.,?,.,?,.,.,?,
CN(C)C[C@@H]1CN(Cc2ccccc2)C[C@H]1NS(=O)(=O)c1cccc(F)c1,/,.,.,.,/,/,/,/,
Fc1ccc(CN2CCOC[C@H]2c2ncc(-c3ccc(F)cc3)[nH]2)cc1,.,.,?,?,?,/,/,/,Npr1 antag conf=?;NPR2 antag=?;FLuc inh counter=.;GloSensor ctrl=?
OC1CC(c2cc(N3CCc4c(Cl)cccc4C3)ncn2)C1 (stereo unspecified),1.26µM,.,?,?,2.51µM,.,?,?,
CCc1ccc2oc(-c3cccc(NC(=O)c4cc5ccccc5o4)c3)nc2c1,/,/,/,/,/,.,.,?,
CC1(CCCCc2ccccc2)COc2ccc(C(=O)Nc3cccnc3)cc2N1 (stereo unspecified),.,.,?,?,?,/,/,/,
Cc1c(NC(=O)c2cccc(Cl)c2Cl)cccc1-c1nc2ccccc2s1,/,/,/,/,/,.,.,.,
CCN(CC)c1cc(CCC(=O)O)ccn1,6.3µM,.,.,.,.,.,1.6µM,1.4µM,
O=C(CCC1CCN(c2cc(NC3CC3)ncn2)CC1)Nc1ccccc1,?,.,?,.,?,/,/,/,
COC(=O)C1=C(C)N=C2SC=C(CC(=O)NCc3ccco3)N2C1c1cccc(OC)c1 (stereo unspecified),.,.,.,.,.,/,/,/,
O=C(CCC1CCN(C(=O)c2cc(C3CC3)[nH]n2)CC1)N1CCC(Cc2ccccc2)CC1,.,.,?,?,13µM,/,/,/,Npr1 antag conf=24µM;NPR2 antag=22µM;FLuc inh counter=.;GloSensor ctrl=19µM
O=C(Nc1ccc(F)cc1)c1ccc2oc(-c3cccnc3Cl)nc2c1,/,.,?,?,/,/,/,/,
Fc1ccccc1Nc1nc(-c2ccccc2)no1,0.398µM,?,?,?,4.47µM,?,?,0.7µM,
Cc1ccc(C2Cn3nnc(C(=O)N4CCC(C(=O)Nc5ccc(F)cc5)CC4)c3CO2)cc1 (stereo unspecified),11.2µM,.,.,.,.,.,?,?,
COc1ccc(CNC(=O)Nc2cccc(-c3ccc(N4CCOCC4)nn3)c2)cc1,0.891µM,.,?,.,.,?,?,1.97µM,
CO[C@H]1C(=O)N(C(C)C)[C@H]1C1CCN(C(=O)c2c[nH]c3ccccc23)CC1,.,.,.,.,.,/,/,/,
O=C(C1CCCC1)N1CCCC2(CNc3ncccc3[S+](=O)([O-])N2)C1 (stereo unspecified),/,/,.,.,/,/,/,/,
SMILES,FLuc inh-1,GPT2 inh,HEK293 tox,3T3 cytotox,hNpr1 antagonist,FLuc SDR -ATP,FLuc SDR ATP,FLuc inh-2,others
CCOC(=O)C1CCN(C(=O)CC(c2ccc3c(c2)OCO3)c2c[nH]c3ccccc23)CC1 (stereo unspecified),.,.,?,?,.,/,/,/,
COc1cccc(-c2cc3c(=O)n(CCNC(=O)C4CCN(C(C)=O)CC4)ccn3n2)c1,14µM,.,.,.,.,?,?,?,
COc1ccc(-c2cccc(C(=O)N3CCN([S+](=O)([O-])c4ccccc4)CC3)c2)nn1,/,/,?,.,/,/,/,/,
COCCNc1nccc(C2(c3ccccc3Cl)CCNCC2)n1,.,.[11.5 µM],?,.,.,/,/,/,
COc1ccc(-c2noc(Nc3ccc(OC)c(OC)c3)n2)cc1,7.94µM,.,28.2µM,?,.,.,.,?,
COCCCn1c(=O)c(C(=O)NCCOC)nc2cccnc21,/,.,.,.,/,/,/,/,
O=C(c1ccccc1F)N1CCCC(c2nn(-c3ccccn3)c(=O)[nH]2)C1 (stereo unspecified),/,.,?,.,/,/,/,/,
CCC(=O)N1Cc2ccccc2CC2(CCCN(Cc3ccc(O)cc3)C2)C1 (stereo unspecified),/,.,.,.,/,/,/,/,
Cc1ccc(C2Cn3nnc(C(=O)N4CCC(C(=O)NCCN5CCCC5)CC4)c3CO2)cc1 (stereo unspecified),13µM,.,.,.,.,.,?,?,
Cc1cccc(NC(=O)N2CCCC2c2noc(COc3ccc(F)cc3)n2)c1 (stereo unspecified),/,.,?,?,/,/,/,/,
O=C(Nc1ccc([C@H]2OCC(=O)N(Cc3ccncc3)[C@@H]2CO)cc1)c1ccc(C(F)(F)F)cc1,13µM,.,20µM,?,?,.,.,?,
COc1ccc(-c2cc(C(=O)NCc3ccccn3)c3cnn(C)c3n2)cc1,/,.,?,?,/,/,/,/,
Cc1ccc(C)c(CN2C(=O)NC3(CCN(C(=O)Cc4cccc(F)c4)CC3)C2=O)c1,.,.,?,?,?,/,/,/,Npr1 antag conf=?;NPR2 antag=?;FLuc inh counter=.;GloSensor ctrl=?
CC(NC(=O)C1CCN(C(=O)c2ncn3c2COC(c2ccc(Cl)cc2)C3)CC1)c1ccccc1 (stereo unspecified),.,.,.,.,.,/,/,/,
C=C(C(=O)O)C1CCC2(C)CCC(O)C(C)(O)C2C1 (stereo unspecified),/,.,/,/,/,/,/,/,
Cc1ccc(CN2CC[C@@H]3[C@H]2C(=O)NC[C@H](CCC(=O)Nc2ccccc2)N3C)cc1,.,?,?,?,.,/,/,/,
O=C1NC(=NC2CCCC2)C2(CCN(CC3CC3)C2)N1c1cccnc1 (stereo unspecified),/,.,.,?,/,/,/,/,
OCC1(CN2CCCC2)CCN(Cc2ccc(Cl)cc2)CC1,.,.,?,?,.,/,/,/,
O=C(C1CC1)N1CCN(Cc2ccccc2-c2ccccc2F)CC1,/,.,?,?,/,/,/,/,
